Only some compounds are listed: those with a hit (about 2.3% of all), similar ones and a draw of the others.
LGR2 inh = Drosophila LGR2 receptor signaling inhibition; inhibition, % at 9.99 µM; HEK293 LGR2, CRE-luciferase, bursicon-stimulated, 4 h; AID 720647; actives 0.35% (n = 380,000);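 active means drop in luminescence signal, shown as inhibition above about 50% in the replicate tests, limit read from the data, passing the limit was not always enough; inconclusive means probably only some replicates passing the limit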;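 further: agonist challenge used bursicon conditioned medium at about half maximal strength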
SENP7 inh = SENP7 protease inhibition. recombinant SENP7, Z-RLRGG-aminoluciferin luminescence, 40 min. Q9BQF6. inhibition, % at 5 µM. AID 434973. actives 1.5% (n = 330,000);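 active means inhibition above about 50% at the single test dose, limit read from the data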;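 further: plate controls were DMSO with enzyme for no effect and no enzyme buffer wells for full effect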
HSP90 inh = blocks HSP90-mediated luciferase refolding in reticulocyte lysate. Rabbit reticulocyte lysate, luciferase refolding luminescence, 3 h. inhibition, % at 5.6 µM. actives 0.91% (n = 290,000);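 active means inhibition above the screen-wide mean plus 3 SD, computed separately per campaign, cut at about 16% in these data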;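 further: 0% = DMSO wells and 100% = 60 µM geldanamycin wells; inhibitors lower the luminescence because luciferase stays unfolded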
SENP6 inh = blocks the human protease SENP6 | Q9GZR1 | Recombinant SENP6 catalytic domain, aminoluciferin luminescence | inhibition, % at 10 µM | actives 1.8% (n = 330,000);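 active means inhibition above about 50% at the single tested dose, limit read from the data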;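 further: plate controls were DMSO wells with enzyme for no effect and DMSO wells lacking enzyme for full effect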
SENP8 block-1 = blocks human SENP8 cleavage of Nedd8 substrate; inhibition, % at 20 µM; AID 602440; recombinant SENP8, Nedd8 substrate fluorescence; Q96LD8; actives 0.64% (n = 360,000); in the data active means inhibition mostly above about 40%, no sharp cut-off; inactive means mostly below about 27%
Target sequence (Q96LD8 whole entry, looked up): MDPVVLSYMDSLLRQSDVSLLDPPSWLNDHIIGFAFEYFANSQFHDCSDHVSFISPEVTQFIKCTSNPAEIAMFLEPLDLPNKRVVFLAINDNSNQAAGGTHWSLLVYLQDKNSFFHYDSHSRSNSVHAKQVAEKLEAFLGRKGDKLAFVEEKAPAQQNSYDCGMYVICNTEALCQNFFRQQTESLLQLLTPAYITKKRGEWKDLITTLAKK
SENP8 block-2 = SENP8 protease inhibition | Q96LD8 | purified SENP8, Z-RLRGG-aminoluciferin cleavage, luminescence | inhibition, % at 10 µM | actives 1.2% (n = 330,000) | AID 2540; in the data active means inhibition above about 50%
HSP90 confirm = HSP90 inhibition, confirmation assay; shares compounds with HSP90 inh; rabbit reticulocyte lysate, luciferase refolding luminescence, 3 h; inhibition, % at 5.9 µM; actives 64% (n = 2,300); AID 1846; in the data active means inhibition above about 18%;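 further: 0% = vehicle wells and 100% = reference inhibitor wells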
FLuc counter = blocks native firefly luciferase in HSP90 counter-screen; shares compounds with HSP90 inh; purified native firefly luciferase, luminescence; inhibition, % at 5.9 µM; actives 48% (n = 2,300); AID 1847;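 active means inhibition above the mean inhibition of all tested sample wells plus 3 SD, cut at about 10% in these data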;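 further: 0% = DMSO with luciferase and 100% = wells lacking luciferase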
SENP8 conf = confirmation of human SENP8 protease inhibitors. shares compounds with SENP7 inh. Recombinant SENP8, Z-RLRGG-aminoluciferin luminescence, 60 min. inhibition, % at 12.5 µM. actives 40% (n = 6,200). AID 488912;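 active means mean inhibition across replicates above about 50%, limit read from the data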
SENP6 confirm = confirmation of human SENP6 protease inhibitors. shares compounds with SENP7 inh. AID 488915. inhibition, % at 12.5 µM. actives 58% (n = 6,200). recombinant SENP6, Z-RLRGG-aminoluciferin luminescence
SENP7 conf = confirmation of human SENP7 protease inhibitors; shares compounds with SENP7 inh; AID 488917; inhibition, % at 12.5 µM; recombinant SENP7, Z-RLRGG-aminoluciferin luminescence, 40 min; actives 69% (n = 6,200)
Casp3 SENP sel = selectivity test for SENP inhibitors: human caspase-3 inhibition; shares compounds with SENP7 inh; purified caspase-3, Z-DEVD-aminoluciferin luminescence, 60 min; inhibition, % at 12.5 µM; actives 60% (n = 6,200);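 active means mean inhibition above about 50%, limit read from the data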;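 further: plate controls were enzyme with DMSO for no effect and wells without caspase-3 for full effect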
Target sequence (P42574 28-227 limits assumed): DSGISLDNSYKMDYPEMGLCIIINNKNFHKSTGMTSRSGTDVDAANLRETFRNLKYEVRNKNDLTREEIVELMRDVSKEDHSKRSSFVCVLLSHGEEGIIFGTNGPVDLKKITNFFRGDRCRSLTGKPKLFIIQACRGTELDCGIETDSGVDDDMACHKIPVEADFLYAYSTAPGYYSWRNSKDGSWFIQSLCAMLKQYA
Luc interf = counter-screen for SENP inhibitors: luminescence interference | shares compounds with SENP7 inh | Pre-incubated SENP8/Z-RLRGG-aminoluciferin, luciferase luminescence interference | inhibition, % at 12.5 µM | actives 39% (n = 6,200) | AID 488919;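 active means mean inhibition above about 50% when retested at one dose, limit read from the data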;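 further: plate controls were DMSO wells with completed reaction for no effect and substrate without enzyme for full effect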
Active calls of the source: *.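 How the source made its calls, unless noted: active means mean inhibition above about 50% in the one-dose retest (limit read from the data); inactive means the rest.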

`CC1CCCN(c2ccc3nc4ccccc4c(=O)n3n2)C1` (stereo not drawn) gave LGR2 inh 62*, SENP7 inh 50, HSP90 inh 36*, SENP6 inh 61*, SENP8 block-1 -176, SENP8 block-2 35, HSP90 confirm 60*, FLuc counter 38*, SENP8 conf 46, SENP6 confirm 52*, SENP7 conf 81*, Casp3 SENP sel 83* and Luc interf 20.
C[C@@H]1CCCCO[C@@H](CN(C)Cc2ccc(C(=O)Nc3ccccc3N)cc2)[C@@H](C)CN([C@H](C)CO)C(=O)c2cc(NC(=O)C3CCCCC3)ccc2O1 was read as LGR2 inh 3.
Screening COc1cc(/C=C/c2noc(-c3ccccc3O)n2)ccc1OC(C)=O returned LGR2 inh -65, SENP7 inh 19, HSP90 inh -7, SENP6 inh 12, SENP8 block-1 2 and SENP8 block-2 -10.
Screening Cc1cc(C(=O)CSc2nnc(-c3ccccc3)n2-c2ccccc2)c(C)n1-c1ncn[nH]1 returned SENP7 inh 3, HSP90 inh -1, SENP6 inh -10, SENP8 block-1 24 and SENP8 block-2 -6.
For CC(C)NC(=O)N1CC2(C1)[C@H](c1ccccc1)[C@@H](CO)N2C(=O)C1CC1 the results were LGR2 inh 3.
CCOC(=O)C1CCN(Cc2ccc(OC)c(OCc3ccccc3)c2)CC1 was read as LGR2 inh -4, SENP7 inh -99, HSP90 inh -4, SENP6 inh -26, SENP8 block-1 31 and SENP8 block-2 -6.
For Cn1c2ccccc2c(=O)c2cc(C#CC3=CCCCC3)ccc21 the results were LGR2 inh 9, SENP7 inh 0, SENP6 inh 39, SENP8 block-1 -498 and SENP8 block-2 28.
`O=C(Nc1nc(-c2ccc3c(c2)OCCO3)cs1)c1ccco1` gave LGR2 inh -99, SENP7 inh 89*, HSP90 inh 18*, SENP6 inh 86*, SENP8 block-1 -51, SENP8 block-2 83*, HSP90 confirm 20*, FLuc counter 9.9*, SENP8 conf 86*, SENP6 confirm 86*, SENP7 conf 97*, Casp3 SENP sel 75* and Luc interf 90*.
`CCCN1C[C@H](C)[C@@H](OC)CN(C)C(=O)c2cc(NC(=O)CC)ccc2OC[C@H]1C` gave LGR2 inh 5.
Screening Nc1ccccc1C(=O)Nc1cccc(C(=O)O)c1 returned LGR2 inh inconclusive, SENP7 inh 4, HSP90 inh 33*, SENP6 inh 95*, SENP8 block-1 -164, SENP8 block-2 92*, HSP90 confirm 42*, FLuc counter 21*, SENP8 conf 96*, SENP6 confirm 97*, SENP7 conf 101*, Casp3 SENP sel 82* and Luc interf 96*.
For O=C(O)c1ccc(N/N=C/c2cn(Cc3ccc(F)cc3)c3ccccc23)cc1 the results were LGR2 inh -15, SENP7 inh 23, HSP90 inh 40*, SENP6 inh 52*, SENP8 block-1 -431, SENP8 block-2 61*, HSP90 confirm 39*, FLuc counter 25*, SENP8 conf 7, SENP6 confirm 72*, SENP7 conf 75*, Casp3 SENP sel 8 and Luc interf 12.

Screening results as filed in PubChem BioAssay.
